Test results taken from ChEMBL document CHEMBL3988442, “University of Dundee, Small-Polar-MMV Screening Library” (2021).
The whole screen tested about 48,000 compounds, of which about 13,000 (27%) showed an effect of 50% or more. Some of the results follow.

These compounds were tested on Wolbachia pipientis (assay: Anti-Wolbachia Cell-Based Screen). Conditions: 5 µM.
Format: functional
Design: scale not given: in the data most compounds retested in dose-response had high values

Compared with `CC(C)n1nc(Cn2cccn2)c2c1CN(CC1CCOC1)C2.O=C(O)C(F)(F)F` (centres undefined), `CN1CCc2onc(Cn3cccc3)c2C1.O=C(O)C(F)(F)F` is lower in “Percent Effect” value: -1.747% for the first, -7.222% for the second.

First: CCOC(=O)NCCC(=O)NCc1ccc(Oc2cccc(F)c2)nc1
Second: O=C(NCC(F)(F)F)c1coc(COc2cccc(F)c2)n1
The “Percent Effect” value of the first is higher: 3.713% for the first, -8.912% for the second.

Going from `CCOc1ncnc2c1CCN(S(=O)(=O)CC)CC2` to `CCS(=O)(=O)N1CCc2ncnc(OC)c2CC1`, the “Percent Effect” value rises from -16.86% to 0.7096%.

First: CCN(C)c1ncnc2c1CCN(S(=O)(=O)c1ccccc1)CC2.O=C(O)C(F)(F)F
Second: CCc1ncnc2c1CCN(S(=O)(=O)c1ccccc1)CC2
The “Percent Effect” value of the first is lower: 77.11% for the first, 113.2% for the second.

Compared with `CCN(C)c1ncnc2c1CCN(C(=O)N(C)C)CC2.O=C(O)C(F)(F)F`, `CCN(C)c1ncnc2c1CCN(C(=O)c1ccccn1)CC2.O=C(O)C(F)(F)F.O=C(O)C(F)(F)F` is higher in “Percent Effect” value: -3.614% for the first, -0.1551% for the second.

First: CCc1ncnc2c1CCN(S(=O)(=O)CC)CC2
Second: CCS(=O)(=O)N1CCc2ncnc(C)c2CC1
The “Percent Effect” value of the first is higher: 104.4% for the first, -1.649% for the second.

First: CCc1ncnc2c1CCN(C(=O)N1CCCC1)CC2
Second: CCc1ncnc2c1CCN(C(=O)Cc1ccccn1)CC2
The “Percent Effect” value of the first is higher: 16.14% for the first, -1.286% for the second.

First: CCOc1ncnc2c1CCN(Cc1cccs1)CC2.O=C(O)C(F)(F)F
Second: CCOc1ncnc2c1CCN(S(=O)(=O)c1ccccc1)CC2
The “Percent Effect” value of the first is lower: -4.6% for the first, 89.01% for the second.

Going from `CC(O)CN(CC(=O)NC(=O)NCC(F)(F)F)c1ccccc1` (centres undefined) to `COC(=O)CCNC(=O)c1cccc(C(=O)N(C)c2ccccc2)c1`, the “Percent Effect” value rises from -9.09% to 2.44%.

Compared with `COCCN1CCN(C(=O)c2ccc(C)cc2F)[C@H]2CS(=O)(=O)C[C@H]21`, `Cn1cc(C2CCCN2C(=O)CCCOc2ccc(F)cc2F)cn1` (centres undefined) is lower in “Percent Effect” value: 8.657% for the first, 6.494% for the second.

First: CC(=O)N1CCN(C(=O)NCCCN(C(C)C)S(C)(=O)=O)CC1
Second: CC(C)c1ncncc1C(=O)NCCN1CCCS1(=O)=O
The “Percent Effect” value of the first is lower: -2.467% for the first, -1.199% for the second.

Compared with `COc1ccc2[nH]nc(CN3CCN(Cc4cccc(F)c4)CC3)c2c1`, `O=C(CCOc1cccc(F)c1)N1CCCC(n2cccn2)C1` (centres undefined) is higher in “Percent Effect” value: -9.903% for the first, 114% for the second.

Compared with `Cc1cc(NCCCNS(C)(=O)=O)nc2ccccc12`, `CCN1CCN(S(=O)(=O)c2c[nH]c(C(C)C)n2)c2ccccc21` is lower in “Percent Effect” value: -15.92% for the first, -17.2% for the second.

First: CCN(C)C1COC2(CCN(C(=O)c3ccc4[nH]ccc4c3)CC2)C1 (centres undefined)
Second: Cn1cnnc1C1CCN(C(=O)Cc2ccc3c(c2)OCCO3)CC1
The “Percent Effect” value of the first is lower: -14.16% for the first, 14.42% for the second.

Going from `O=C(CCCOc1ccccc1Cl)N1CCCC(n2cncn2)C1` (centres undefined) to `O=C(CCCOc1cccc(F)c1)N1CCCC(n2cncn2)C1` (centres undefined), the “Percent Effect” value rises from 20.25% to 133%.

Going from `O=C(CCCOc1ccc(F)cc1)N1CCCC(n2cccn2)C1` (centres undefined) to `O=C(CCCOc1cccc(F)c1)N1CCCC(n2cccn2)C1` (centres undefined), the “Percent Effect” value rises from -3.272% to 116.5%.

First: O=C(CCOc1cccc(F)c1)N1CCCC(n2cncn2)C1 (centres undefined)
Second: O=C(CCCOc1ccc(F)cc1F)N1CCCC(n2cccn2)C1 (centres undefined)
The “Percent Effect” value of the first is lower: -0.888% for the first, 132.9% for the second.

Going from `O=C(CCCc1nc2ccccc2[nH]1)N1CCCC(n2cccn2)C1` (centres undefined) to `O=C(COc1ccc2c(c1)CCC2)N1CCCC(n2cccn2)C1` (centres undefined), the “Percent Effect” value rises from -6.233% to 22.49%.

First: Cc1nnc2n1CCN(C(=O)CN1C(=O)CCOc3ccccc31)C2
Second: Cn1c(C2CCCN2C(=O)CN2CSCC2=O)nc2ccccc21 (centres undefined)
The “Percent Effect” value of the first is lower: -10.74% for the first, -5.788% for the second.

First: CCc1ocnc1C(=O)Nc1ccc2ccn(CCN(C)C)c2c1
Second: CN(Cc1ccc2c(c1)OCCO2)C(=O)Cn1cccnc1=O
The “Percent Effect” value of the first is lower: -13.13% for the first, 7.904% for the second.

Going from `C/C(=C\c1ccco1)CN(C)C(C)c1ccccn1` (centres undefined) to `CC(C)S(=O)(=O)c1ccccc1C(=O)NCC1Cc2ccccc2O1` (centres undefined), the “Percent Effect” value falls from 4.306% to -14.53%.

Compared with `CCC(CO)N(Cc1ccccc1C)Cc1ccccc1C(=O)O` (centres undefined), `O=C(O)C(F)(F)F.c1ccn(Cc2noc3c2CN(Cc2ccsc2)CC3)c1` is higher in “Percent Effect” value: -4.887% for the first, -2.985% for the second.

Compared with `COc1ccc(-c2noc([C@@H]3C[C@@H](O)CN3C3CCOCC3)n2)cc1`, `Cn1nc(COCC2CC2)c2c1CCN(C(=O)c1ccno1)C2` is lower in “Percent Effect” value: 13.77% for the first, 2.608% for the second.

Going from `CN(C)c1ncc(-c2cncn2CCc2ccc3c(c2)OCCO3)cn1.Cl` to `CCn1cc(-c2cncn2CCc2ccc3c(c2)OCCO3)cn1.Cl`, the “Percent Effect” value rises from 96.16% to 128.2%.

First: CN(Cc1ccc2c(c1)OCCO2)C(=O)NCCc1cnn(C)c1
Second: Cc1cnn(C2CN(Cc3ccc4c(c3)OCCO4)C2)c1
The “Percent Effect” value of the first is higher: 10.28% for the first, 4.221% for the second.

Compared with `CN(Cc1ccc2c(c1)OCCO2)c1ncc(S(N)(=O)=O)s1`, `Cc1nn(C)cc1-c1cncn1CCc1ccc2c(c1)OCCO2.Cl` is higher in “Percent Effect” value: -17.53% for the first, 107.7% for the second.

Compared with `COc1ccc(CN(C)C(=O)CCc2c(C)nc(C)[nH]c2=O)cc1OC`, `CCc1nc(C)sc1CN1CCc2[nH]nc(-c3ccc(F)c(F)c3)c2C1` is higher in “Percent Effect” value: 10.21% for the first, 80.67% for the second.

Going from `CC(C)Cn1ccnc1CNC(=O)NC(C)c1nccs1` (centres undefined) to `Cn1ccnc1CN1CCO[C@H]2C(CNC(=O)c3ccco3)CC[C@@H]21.O=C(O)C(F)(F)F` (some centres undefined), the “Percent Effect” value rises from -12.96% to -4.038%.

First: Cc1cccc(CNC[C@H]2COCc3nc4cccnc4n32)n1
Second: CC(C)c1nnsc1CN1CCc2[nH]nc(-c3ccc(Cl)cc3)c2C1
The “Percent Effect” value of the first is higher: -11.24% for the first, -32.01% for the second.

Compared with `CO[C@@H]1CN(S(=O)(=O)c2cn(C)cn2)[C@@H]2CCCO[C@@H]21.O=C(O)C(F)(F)F`, `Cn1ccnc1CN1CCc2onc(COCC3CC3)c2C1.O=C(O)C(F)(F)F` is higher in “Percent Effect” value: 7.147% for the first, 94.95% for the second.

First: Cn1ccnc1CN1CCc2c(COCC3CC3)nn(C)c2C1
Second: Cn1cc(CN2CCCn3cnc(COCC4CC4)c3C2)cn1
The “Percent Effect” value of the first is higher: 104.2% for the first, -7.099% for the second.

Going from `Cc1nc(N)sc1C(=O)N[C@H]1CN(CCO)C[C@@H]1C1CC1` to `CC(C)c1nnsc1CN1CCc2[nH]nc(-c3ccc(F)c(F)c3)c2C1`, the “Percent Effect” value falls from 15.87% to -14.43%.
